# Most compounds without a hit are left out; they make up all but 3.8% or so of the library.
# CBFb-RUNX1 inh – qHTS Assay for Compounds Blocking the Interaction Between CBF-beta and RUNX1 for the Treatment of Acute Myeloid Leukemia. AlphaScreen CBFb-His/RUNX1-biotin binding, biochemical. Runt-related transcription factor 1 (Homo sapiens) + Core-binding factor subunit beta …. Potency, µM (top dose mostly 59.8 µM), for inactives: at the top dose activity, negative = inhibition, hits mostly inhibitors. 230,000 tested, under 10 active; also: % of control where 0% means no effect
#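 His-tagged CBF-beta and biotinylated RUNX1 (30 nM each) were premixed 20 min at room temperature, exposed to compound for 15 min, then given nickel-chelate and streptavidin AlphaScreen beads (50 ng each). After 90 min, AlphaScreen signal was read.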
# PLK1 PBD inh – qHTS for Inhibitors of PLK1-PDB (polo-like kinase 1 - polo-box domain): Primary Screen; Plk1 PBD binding of FITC phosphopeptide, fluorescence polarization; Potency, µM, for inactives: max response, negative = inhibition, usual class: inhibitors; Serine/threonine-protein kinase PLK1 (Homo sapiens), P53350; hit rate 2.8% among 360,000; also: potency is read from the fitted curve at half-maximal effect; series mostly up to about 57 µM; % is scaled to controls: 0 for no effect and ±100 for the full control effect; nearly all actives have a fitted effect of over 65% in size
# MBNL1 CUG block – qHTS Assay for Inhibitors of MBNL1-poly(CUG) RNA binding | TR-FRET MBNL1-His/biotin-(CUG)12 binding, 665/545 ratio | hit rate 0.036% among 280,000 | Potency, µM (series often up to 57.5 µM), without a hit: top-dose activity change, negative = inhibition, usual class: inhibitors | Muscleblind-like protein 1 (Homo sapiens), Q9NR56; active = well fitted inhibition curve with a large enough effect in the signal ratio, with a control signal flat, not every such curve was filed as active; inconclusive = small, poorly fitted or top-dose-only effect, or effect the other way, or a change in a side signal; inactive = no such curve, though single readings can be large or run the other way; the % refers to the signal ratio; also: potency is read from the fitted curve at half-maximal effect; % is scaled to controls: 0 for no effect and ±100 for the full control effect
#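 Inhibition of protein-RNA binding appears as loss of TR-FRET between terbium anti-His antibody on MBNL1-His and streptavidin-XL665 on biotin-(CUG)12. Activity is normalized to buffer-only and uninhibited-complex controls.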
# KCNH2 WT inh – qHTS for Inhibitors of KCHN2 3.1: Wildtype qHTS; activity change, % at 1.84 µM; hit rate 0.37% among 340,000; AID 720551, 2013; U2OS, BacMam KCNH2, thallium flux FluxOr; active compounds read low;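 active = maximum activity change below -70%; inconclusive = maximum activity change between -70% and -50%; inactive = maximum activity change above -50%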; also: % is scaled to controls: 0 for no effect and ±100 for the full control effect
# Target sequence (Q12809 whole entry, looked up): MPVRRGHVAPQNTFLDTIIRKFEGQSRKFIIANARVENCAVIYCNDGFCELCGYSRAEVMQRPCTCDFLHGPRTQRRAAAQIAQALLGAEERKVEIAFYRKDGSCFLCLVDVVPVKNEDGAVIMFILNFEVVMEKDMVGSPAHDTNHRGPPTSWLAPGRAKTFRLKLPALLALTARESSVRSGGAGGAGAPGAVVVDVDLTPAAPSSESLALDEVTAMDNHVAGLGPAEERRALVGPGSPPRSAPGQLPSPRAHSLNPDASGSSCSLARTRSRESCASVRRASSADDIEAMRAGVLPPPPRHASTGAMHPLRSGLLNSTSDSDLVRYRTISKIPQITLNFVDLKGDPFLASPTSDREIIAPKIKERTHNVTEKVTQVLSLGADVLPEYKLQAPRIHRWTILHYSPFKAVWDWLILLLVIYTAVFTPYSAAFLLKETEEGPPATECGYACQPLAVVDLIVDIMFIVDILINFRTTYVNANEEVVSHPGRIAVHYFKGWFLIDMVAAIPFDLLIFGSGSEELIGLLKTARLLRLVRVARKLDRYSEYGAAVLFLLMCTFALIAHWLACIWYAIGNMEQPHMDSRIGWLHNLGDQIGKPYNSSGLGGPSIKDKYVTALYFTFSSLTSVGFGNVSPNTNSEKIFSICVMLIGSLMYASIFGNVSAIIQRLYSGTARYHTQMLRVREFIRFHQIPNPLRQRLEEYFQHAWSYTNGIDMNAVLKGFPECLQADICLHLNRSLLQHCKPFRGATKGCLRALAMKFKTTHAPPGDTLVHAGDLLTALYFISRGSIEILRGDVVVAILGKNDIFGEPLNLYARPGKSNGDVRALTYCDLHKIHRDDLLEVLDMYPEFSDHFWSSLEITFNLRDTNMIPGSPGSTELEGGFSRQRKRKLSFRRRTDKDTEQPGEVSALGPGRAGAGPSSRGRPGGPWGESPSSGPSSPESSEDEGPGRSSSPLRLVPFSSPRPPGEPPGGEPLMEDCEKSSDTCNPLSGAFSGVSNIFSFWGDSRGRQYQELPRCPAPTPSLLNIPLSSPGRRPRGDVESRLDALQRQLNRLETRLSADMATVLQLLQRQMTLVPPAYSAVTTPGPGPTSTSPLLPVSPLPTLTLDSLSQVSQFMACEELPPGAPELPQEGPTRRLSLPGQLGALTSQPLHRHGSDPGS
#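 U2OS cells were transduced with wild-type KCNH2 virus (2.03 x 10^8 / mL) for 4 h at room temperature, then cultured overnight at 37 C. Thallium flux was read with FluxOr dye. Rate constants were normalized to DMSO controls.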
# KCNH2 3.1 inh – qHTS for Inhibitors of KCHN2 3.1: Mutant qHTS | activity change, % (tested at about 1.8 µM) | U2OS KCNH2 3.1, thallium flux FluxOr; active compounds read low | AID 720553, 2013 | hit rate 0.95% among 340,000 | Potassium voltage-gated channel subfamily H member 2, brain isoform KCNH2 3.1 (human);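 active = maximum activity change below -70%; inconclusive = maximum activity change from -70% to -50%; inactive = maximum activity change above -50%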;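 also: thallium influx rate constant from kinetic fluorescence after stimulation buffer; % is scaled to controls: 0 for no effect and ±100 for the full control effect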
#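 Thallium flux read-out: FluxOr dye with Red40 quencher in HBSS/HEPES, 45 min at RT. Rate constants from kinetic reads were normalized to positive and negative DMSO controls. Cells: U2OS virally expressing the 3.1 isoform.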
# VDR inh – Inhibitors of the vitamin D receptor (VDR): qHTS; Vitamin D3 receptor (Homo sapiens), P11473; VDR-SRC2-3 peptide fluorescence polarization, 2 h; Potency, µM, for the others: max response, negative = inhibition, most hits filed as inhibitors; hit rate 0.93% among 400,000; AID 504847, 2011; also: potency is read from the fitted curve at half-maximal effect; % is scaled to controls: 0 for no effect and ±100 for the full control effect
#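 The screen uses fluorescence polarization to detect compounds that interfere with recruitment of the SRC2-3 coactivator peptide to VDR; plates are read after 2 h at room temperature.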
# TbPYK confirm – qHTS of Trypanosoma Brucei Inhibitors: Confirmatory Assay for Cherry-picked Compounds; shares compounds with PLK1 PBD inh; AID 720569, 2013; Potency, µM (titrated, usually from 76.9 µM), without a hit: at the top dose activity change, negative = inhibition, hits mostly inhibitors; hit rate 67% among 890; recombinant TbPYK, Kinase-Glo ATP luminescence; also: potency is read from the fitted curve at half-maximal effect; % is scaled to controls: 0 for no effect and ±100 for the full control effect; nearly all actives have a fitted effect of over 70% in size
# TbPYK ADP-Glo – qHTS of Trypanosoma Brucei Inhibitors: Orthogonal Assay for Cherry-picked Compounds; Potency, µM (doses to about 76.9 µM), inactives show top-dose activity change, negative = inhibition, usual class: inhibitors; recombinant TbPYK, ADP-Glo luminescence, 60 min; AID 720584, 2013; shares compounds with PLK1 PBD inh; hit rate 62% among 890; also: potency is read from the fitted curve at half-maximal effect; % is scaled to controls: 0 for no effect and ±100 for the full control effect; nearly all actives have a fitted effect of over 75% in size
# * marks the source's active call; other numbers are inactive results; i = inactive; ? = inconclusive; nt = no result given; [ ] = remark or other dose. Unless noted, calls follow the shape of the dose curve; as a rule, active = well fitted curve in the direction sought with a large enough effect; inconclusive = small, poorly fitted or top-dose-only effect, or another doubt; inactive = no such curve, though single readings can be large; an effect the other way counts as inactive or inconclusive.
SMILES,CBFb-RUNX1 inh,PLK1 PBD inh,MBNL1 CUG block,KCNH2 WT inh,KCNH2 3.1 inh,VDR inh,TbPYK confirm,TbPYK ADP-Glo
CCCN1CCCC(c2cccc(O)c2)C1 (stereo unspecified),14.4%,nt,nt,nt,nt,nt,nt,nt
c1ccc2sc(C3(N4CCCC4)CCCCC3)cc2c1,2.8%,nt,nt,nt,nt,-23.8%,nt,nt
CCCOC(=O)c1c(N)n(Cc2cccs2)c2nc3ccccc3nc12,23.4%,1.4%,9.0%,-12.6,3.3,-25.4%,nt,nt
CCOC(=O)c1cccc(C2=C(CNC(C)=O)[C@H]3CC[C@@H](C2)N3Cc2ccccc2)c1,nt,-9.3%,nt,23.2,-2.8,nt,nt,nt
Cc1ccc(/C=C2\C(=O)NC(=S)N(c3ccccc3F)C2=O)s1,-2.1%,1.19µM*,17.4%,-0.6,9.2,?,7.94µM*,11.2µM*
Nc1c(C(=O)NCc2ccco2)c2nc3ccccc3nc2n1Cc1ccccc1,?,-12.6%,24.9%[11.5 µM],-7.3,6.5,-20.1%,nt,nt
CCOC(=O)Nc1ccc(NCc2ccc(F)cc2)nc1N,-23.4%,7.52µM*,?,-6.1,4.5,6.31µM*,4.47µM*,11.2µM*
O=C1NC(=O)N(Cc2ccc(F)cc2)C(=O)/C1=C\c1ccc([N+](=O)[O-])s1,?,2.67µM*,?,0.5,-13.9,?,14.1µM*,15.8µM*
CC1CC(OP(O)(=S)c2ccc(N(C)C)cc2NC(=O)c2cccs2)CC(C)(C)C1 (stereo unspecified),-0.6%,5.97µM*,?,-1.2,12.2,44.7µM*,28.2µM*,28.2µM*
O=C1NC(=O)N(c2ccccc2F)C(=O)/C1=C/c1ccc(Sc2nc3ccccc3[nH]2)o1,?,?,nt,-19.7,4.8,?,14.1µM*,15.8µM*
Clc1ccc(C(Cl)(Cl)Cl)cc1Cl,2.3%[21.7 µM],nt,nt,nt,nt,nt,nt,nt
c1ccc2c(c1)OC[C@@H](C1=NCCN1)O2,3.1%[21.7 µM],nt,nt,nt,nt,-7.0%,nt,nt
c1ccc2c(c1)CCCC2,21.0%[21.7 µM],nt,nt,nt,nt,nt,nt,nt
O=C1NC(=O)N(c2ccc(Cl)cc2)C(=O)/C1=C/c1coc2ccc(O)cc2c1=O,?,7.52µM*,-5.6%,-13.8,-1.9,?,?,?
COc1cccc(N2C(=O)/C(=C/c3ccc(C)o3)C(=O)NC2=S)c1,nt,2.67µM*,16.0%,0.1,12.6,?,15.8µM*,28.2µM*
Cc1ccc(/C=C2\C(=O)NC(=S)N(c3ccc(F)cc3)C2=O)o1,nt,3.77µM*,12.9%,-36.8,8.1,-6.4%,15.8µM*,20µM*
C=CCN1C(=O)/C(=C/c2cccs2)C(=O)NC1=S,-5.0%,5.32µM*,-13.9%,1.4,1.6,?,22.4µM*,35.5µM*
O=C(NCC1=C(c2ccc3ccccc3c2)C[C@@H]2CC[C@H]1N2Cc1ccco1)c1nccs1,nt,-1.4%,nt,11.2,-38.5,nt,nt,nt
O=C1NC(=O)N(c2ccccc2)C(=O)/C1=C/c1ccc(Sc2ccccc2)o1,10.8%,?,-4.6%,-6.8,0.4,?,nt,nt
C=CC(=O)OCC(C)C,6.4%[21.7 µM],nt,nt,nt,nt,nt,nt,nt
CC1=NNC(=O)C1Br (stereo unspecified),nt,9.47µM*,nt,2.0,7.8,?,3.16µM*,5.01µM*
COc1ccc(S(=O)(=O)N(C)C[C@H]2OCCCC[C@@H](C)Oc3ccc(N(C)C)cc3C(=O)N([C@H](C)CO)C[C@@H]2C)cc1,nt,-13.4%,nt,3.5,1.3,nt,2.51µM*,6.31µM*
COC(=O)[C@H]1[C@@H](c2ccccc2)[C@@]2(c3ccccc3)Oc3ccccc3[C@@]1(O)[C@@H]2O,17.8%[13.1 µM],nt,nt,nt,nt,nt,nt,nt
CC(=O)OCC1=C(C(=O)O)N2C(=O)[C@@H](NC(=O)CCC[C@@H](N)C(=O)O)[C@H]2SC1,nt,nt,nt,nt,nt,1.6%,nt,nt
Nc1ccc([N+](=O)[O-])cc1[N+](=O)[O-],0.0%[21.7 µM],nt,nt,nt,nt,nt,nt,nt
SMILES,CBFb-RUNX1 inh,PLK1 PBD inh,MBNL1 CUG block,KCNH2 WT inh,KCNH2 3.1 inh,VDR inh,TbPYK confirm,TbPYK ADP-Glo
CN1C2CC(=O)CC1C(O)C2 (stereo unspecified),11.3%,nt,nt,nt,nt,-0.1%,nt,nt
CC(Cl)CCl (stereo unspecified),8.0%[21.7 µM],nt,nt,nt,nt,nt,nt,nt
O=C1NC(=O)N(c2ccccc2)C(=O)/C1=C/c1coc2ccc(O)cc2c1=O,8.9%,11.9µM*,-9.6%,25.9,9.2,50.1µM*,22.4µM*,?
COC(=O)C12CC3=CC(CC3=O)Cc3ccccc3[C@@H]1CNC2=O (stereo partly specified),-5.6%,nt,nt,nt,nt,-26.6%,nt,nt
O=C1NC(=O)C(=Cc2ccc(N3CCN(C(=O)c4ccccc4)CC3)c([N+](=O)[O-])c2)C(=O)N1,-9.3%,6.7µM*,?,16.7,-13.1,50.1µM*,31.6µM*,35.5µM*
CC[C@]1(C2=NCCN2)Cc2ccccc2O1,-8.6%[21.7 µM],nt,nt,nt,nt,nt,nt,nt
O=C1NC(=O)N(c2ccccc2)C(=O)/C1=C/c1ccoc1,-12.9%,5.32µM*,5.2%,-12.1,11.4,-3.9%,?,-28.5%
Cc1ccc(OCCOc2cccc(C=C3C(=O)NC(=O)NC3=O)c2)cc1,nt,2.67µM*,7.1%,-1.8,10.9,39.8µM*,?,?
O=C1NC(=S)N(c2ccccc2)C(=O)/C1=C/c1ccco1,nt,2.99µM*,?,-4.9,-2.3,?,11.2µM*,15.8µM*
Cc1ccc(N=Cc2c(O)n(C)c(=O)n(C)c2=O)cc1,nt,2.2%,-1.9%,5.8,-0.7,-16.4%,nt,nt

# From PubChem BioAssay
